# From the supplement of paper PMC8728848
# The sample as a whole holds a higher share of the strongest signals than the screen did.
# Assays:
# Assay in all cases: glycan array binding signal (z-score within array); higher = stronger binding
# Conditions in all cases: glycan notation: IUPAC condensed, linker removed
# [1] = biological target: Fuc(a1-2)Gal(b1-3)GlcNAc(b1-3)[Gal(b1-4)GlcNAc(b1-6)]Gal(b1-4)Glc
# Outline: (§1)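 Glycan array data were curated from 3228 arrays in the Consortium for Functional Glycomics database and kept only where the protein sequence was available. Glycan names were converted to IUPAC-condensed notation, and columns mapping to the same glycan were averaged. The binding signal is a within-array Z-score, averaged across arrays of the same protein sequence at different concentrations or buffers and across linkers. Negative Z-scores can be read as non-binding.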
# [2] = biological target: Fuc(a1-2)Gal(b1-4)GlcNAc(b1-3)Gal(b1-4)GlcNAc
# Outline: as §1
# [3] = biological target: Fuc(a1-2)Gal(b1-4)GlcNAc6S
# Outline: as §1
# [4] = biological target: Fuc(a1-2)Gal(b1-4)[Fuc(a1-3)]GlcNAc(b1-2)[Fuc(a1-2)Gal(b1-4)[Fuc(a1-3)]GlcNAc(b1-4)]Man(a1-3)[Fuc(a1-2)Gal(b1-4)[Fuc(a1-3)]GlcNAc(b1-2)Man(a1-6)]Man(b1-4)GlcNAc(b1-4)GlcNAc
# Outline: as §1
# [5] = biological target: Fuc(a1-2)[Gal(a1-3)]Gal(b1-4)GlcNAc
# Outline: as §1
# [6] = biological target: Fuc(a1-3)[Gal(b1-4)]GlcNAc(b1-2)Man(a1-3)[Fuc(a1-3)[Gal(b1-4)]GlcNAc(b1-2)Man(a1-6)]Man(b1-4)GlcNAc(b1-4)GlcNAc
# Outline: as §1
# [7] = biological target: Fuc(a1-3)[Gal(b1-4)]GlcNAc(b1-2)Man(a1-3)[Fuc(a1-3)[Gal(b1-4)]GlcNAc(b1-2)Man(a1-6)]Man(b1-4)GlcNAc(b1-4)[Fuc(a1-6)]GlcNAc
# Outline: as §1
# [8] = biological target: Fuc(a1-3)[Gal(b1-4)]GlcNAc(b1-6)GalNAc
# Outline: as §1
# [9] = biological target: Gal(a1-3)Gal
# Outline: as §1
# [10] = biological target: Gal(a1-3)Gal(b1-4)GlcNAc(b1-2)Man(a1-3)[Gal(a1-3)Gal(b1-4)GlcNAc(b1-2)Man(a1-6)]Man(b1-4)GlcNAc(b1-4)GlcNAc
# Outline: as §1
# [11] = biological target: Gal(a1-3)[Gal(a1-4)]Gal(b1-4)GlcNAc
# Outline: as §1
# [12] = biological target: Gal(a1-6)Glc
# Outline: as §1
# [13] = biological target: Gal(b1-3)GlcNAc(b1-2)[Gal(b1-3)GlcNAc(b1-6)]Man(a1-6)[Gal(b1-3)GlcNAc(b1-2)Man(a1-3)]Man(b1-4)GlcNAc(b1-4)GlcNAc
# Outline: as §1
# [14] = biological target: Gal(b1-3)GlcNAc(b1-3)Gal(b1-3)GlcNAc
# Outline: as §1
# [15] = biological target: Gal(b1-3)GlcNAc(b1-3)Gal(b1-4)GlcNAc(b1-3)Gal(b1-4)GlcNAc(b1-2)[Gal(b1-3)GlcNAc(b1-3)Gal(b1-4)GlcNAc(b1-3)Gal(b1-4)GlcNAc(b1-6)]Man(a1-6)[Gal(b1-3)GlcNAc(b1-3)Gal(b1-4)GlcNAc(b1-3)Gal(b1-4)GlcNAc(b1-2)Man(a1-3)]Man(b1-4)GlcNAc(b1-4)[Fuc(a1-6)]GlcNAc
# Outline: as §1
# [16] = biological target: Gal(b1-3)GlcNAc(b1-3)Gal(b1-4)GlcNAc(b1-6)[Gal(b1-3)GlcNAc(b1-3)]Gal(b1-4)Glc
# Outline: as §1
# [17] = biological target: Gal(b1-3)GlcNAc(b1-6)[Gal(b1-3)]GalNAc
# Outline: as §1
# [18] = biological target: Gal(b1-3)[Neu5Ac(b2-6)]GalNAc
# Outline: as §1
# [19] = biological target: Gal(b1-4)GlcNAc(b1-3)Gal(b1-4)GlcNAc(b1-3)Gal(b1-4)GlcNAc(b1-2)Man(a1-3)[Gal(b1-4)GlcNAc(b1-3)Gal(b1-4)GlcNAc(b1-3)Gal(b1-4)GlcNAc(b1-2)Man(a1-6)]Man(b1-4)GlcNAc(b1-4)GlcNAc
# Outline: as §1
# [20] = biological target: Gal(b1-4)GlcNAc(b1-3)Gal(b1-4)GlcNAc(b1-3)Gal(b1-4)GlcNAc(b1-3)Gal(b1-4)GlcNAc(b1-3)Gal(b1-4)GlcNAc(b1-2)[Gal(b1-4)GlcNAc(b1-3)Gal(b1-4)GlcNAc(b1-3)Gal(b1-4)GlcNAc(b1-3)Gal(b1-4)GlcNAc(b1-3)Gal(b1-4)GlcNAc(b1-6)]Man(a1-6)[Gal(b1-4)GlcNAc(b1-3)Gal(b1-4)GlcNAc(b1-3)Gal(b1-4)GlcNAc(b1-3)Gal(b1-4)GlcNAc(b1-3)Gal(b1-4)GlcNAc(b1-2)Man(a1-3)]Man(b1-4)GlcNAc(b1-4)[Fuc(a1-6)]GlcNAc
# Outline: as §1
# [21] = biological target: Gal(b1-4)GlcNAc6P
# Outline: as §1
# [22] = biological target: Gal3S(b1-3)GalNAc
# Outline: as §1
# [23] = biological target: Gal3S(b1-4)Glc
# Outline: as §1
# [24] = biological target: Gal3S(b1-4)[Fuc(a1-3)]Glc6S
# Outline: as §1
# [25] = biological target: Gal3S4S(b1-4)GlcNAc
# Outline: as §1
# [26] = biological target: Gal3S6S(b1-4)GlcNAc
# Outline: as §1
# [27] = biological target: Gal6S(b1-4)Glc6S
# Outline: as §1
# [28] = biological target: GalNAc(b1-4)GlcNAc(b1-2)Man
# Outline: as §1
# [29] = biological target: GalNAc(b1-4)GlcNAc6S
# Outline: as §1
# [30] = biological target: GlcA(b1-6)Gal
# Outline: as §1
# [31] = biological target: GlcNAc(b1-2)[GlcNAc(b1-4)]Man(a1-3)[GlcNAc(b1-4)][GlcNAc(b1-2)[GlcNAc(b1-6)]Man(a1-6)]Man(b1-4)GlcNAc(b1-4)[Fuc(a1-6)]GlcNAc
# Outline: as §1
# [32] = biological target: GlcNAc(b1-3)Gal(b1-4)GlcNAc(b1-2)Man(a1-3)[GlcNAc(b1-3)Gal(b1-4)GlcNAc(b1-2)Man(a1-6)]Man(b1-4)GlcNAc(b1-4)GlcNAc
# Outline: as §1
# [33] = biological target: GlcNAc(b1-3)Man
# Outline: as §1
# [34] = biological target: GlcNAc(b1-3)[GlcNAc(b1-4)][GlcNAc(b1-6)]GlcNAc
# Outline: as §1
# [35] = biological target: Man(a1-2)Man(a1-3)Man
# Outline: as §1
# [36] = biological target: Man(a1-3)[Man(a1-6)]Man(a1-6)[Man(a1-2)Man(a1-3)]Man(b1-4)GlcNAc(b1-4)GlcNAc
# Outline: as §1
# [37] = biological target: Neu5Ac(a2-3)Gal(b1-3)[Fuc(a1-4)]GlcNAc
# Outline: as §1
# [38] = biological target: Neu5Ac(a2-3)Gal(b1-4)GlcNAc(b1-2)Man(a1-3)[Neu5Ac(a2-3)Gal(b1-4)GlcNAc(b1-2)Man(a1-6)]Man(b1-4)GlcNAc(b1-4)GlcNAc
# Outline: as §1
# [39] = biological target: Neu5Ac(a2-3)Gal(b1-4)GlcNAc(b1-2)[Neu5Ac(a2-3)Gal(b1-4)GlcNAc(b1-4)]Man(a1-3)[GlcNAc(b1-4)][Neu5Ac(a2-3)Gal(b1-4)GlcNAc(b1-4)Man(a1-6)]Man(b1-4)GlcNAc(b1-4)GlcNAc
# Outline: as §1
# [40] = biological target: Neu5Ac(a2-3)Gal(b1-4)GlcNAc(b1-2)[Neu5Ac(a2-3)Gal(b1-4)GlcNAc(b1-6)]Man(a1-6)[Neu5Ac(a2-3)Gal(b1-4)GlcNAc(b1-2)Man(a1-3)]Man(b1-4)GlcNAc(b1-4)GlcNAc
# Outline: as §1
# [41] = biological target: Neu5Ac(a2-3)Gal(b1-4)GlcNAc(b1-3)Gal(b1-4)GlcNAc(b1-3)GalNAc
# Outline: as §1
# [42] = biological target: Neu5Ac(a2-3)Gal(b1-4)[Fuc(a1-3)]GlcNAc(b1-3)Gal
# Outline: as §1
# [43] = biological target: Neu5Ac(a2-3)Gal(b1-4)[Fuc(a1-3)]GlcNAc(b1-6)[Neu5Ac(a2-3)Gal(b1-3)]GalNAc
# Outline: as §1
# [44] = biological target: Neu5Ac(a2-3)GalNAc
# Outline: as §1
# [45] = biological target: Neu5Ac(a2-3)[GalNAc(b1-4)]Gal(b1-4)Glc
# Outline: as §1
# [46] = biological target: Neu5Ac(a2-6)Gal(b1-4)GlcNAc(b1-2)Man(a1-3)Man(b1-4)GlcNAc(b1-4)GlcNAc
# Outline: as §1
# [47] = biological target: Neu5Ac(a2-6)Gal(b1-4)GlcNAc(b1-2)Man(a1-3)[Neu5Ac(a2-6)Gal(b1-4)GlcNAc(b1-2)Man(a1-6)]Man(b1-4)GlcNAc(b1-4)[Fuc(a1-6)]GlcNAc
# Outline: as §1
# [48] = biological target: Neu5Ac(a2-6)Gal(b1-4)GlcNAc(b1-2)Man(a1-6)[GlcNAc(b1-2)Man(a1-3)]Man(b1-4)GlcNAc(b1-4)GlcNAc
# Outline: as §1
# [49] = biological target: Neu5Ac(a2-6)Gal(b1-4)GlcNAc(b1-2)Man(a1-6)[Man(a1-3)]Man(b1-4)GlcNAc(b1-4)GlcNAc
# Outline: as §1
# [50] = biological target: Neu5Ac(a2-6)Gal(b1-4)GlcNAc(b1-2)[Neu5Ac(a2-6)Gal(b1-4)GlcNAc(b1-4)]Man(a1-3)[GlcNAc(b1-4)][Neu5Ac(a2-6)Gal(b1-4)GlcNAc(b1-2)[Neu5Ac(a2-6)Gal(b1-4)GlcNAc(b1-6)]Man(a1-6)]Man(b1-4)GlcNAc(b1-4)GlcNAc
# Outline: as §1
# [51] = biological target: Neu5Ac(a2-6)Gal(b1-4)GlcNAc(b1-2)[Neu5Ac(a2-6)Gal(b1-4)GlcNAc(b1-6)]Man(a1-6)[Neu5Ac(a2-6)Gal(b1-4)GlcNAc(b1-2)Man(a1-3)][GlcNAc(b1-4)]Man(b1-4)GlcNAc(b1-4)GlcNAc
# Outline: as §1
# [52] = biological target: Neu5Ac(a2-6)Gal(b1-4)GlcNAc(b1-3)Gal(b1-4)GlcNAc(b1-3)Gal(b1-4)GlcNAc(b1-2)Man(a1-3)[Neu5Ac(a2-6)Gal(b1-4)GlcNAc(b1-3)Gal(b1-4)GlcNAc(b1-3)Gal(b1-4)GlcNAc(b1-2)Man(a1-6)]GalNAc
# Outline: as §1
# [53] = biological target: Neu5Gc(a2-6)GalNAc
# Outline: as §1
binder,measurement,setting,value
"Ovorubin (Pomacea canaliculata), J7I2T6 (protein) MFVATSLLLAIATLVVRASPHNYLIMDIEPPKSVSERDILNLLSPLQVKHSFRVTGSTRLLIVIRLDAQSYEKLDEITVPGKVEVIPAVNMADTMERCGVSWPRVELTDDNVTLFESESTLTDVTKEQLKAMLIGYGEHMSGLLQAHRFEYYQAAGATPHRHFVFVNSVPDEIEVFGREGVDIWGGPGEFVVKPQYVTRI",glycan array binding signal (z-score),[1],0.184
same,glycan array binding signal (z-score),[2],0.006
same,glycan array binding signal (z-score),[3],0.049
same,glycan array binding signal (z-score),[4],0.485
same,glycan array binding signal (z-score),[5],-0.498
same,glycan array binding signal (z-score),[6],0.055
same,glycan array binding signal (z-score),[7],-0.362
same,glycan array binding signal (z-score),[8],0.355
same,glycan array binding signal (z-score),[9],-0.576
same,glycan array binding signal (z-score),[10],0.572
same,glycan array binding signal (z-score),[11],7.96
same,glycan array binding signal (z-score),[12],-1.13
same,glycan array binding signal (z-score),[13],4.93
same,glycan array binding signal (z-score),[14],-0.763
same,glycan array binding signal (z-score),[15],2.9
same,glycan array binding signal (z-score),[16],-0.801
same,glycan array binding signal (z-score),[17],0.3
same,glycan array binding signal (z-score),[18],-0.862
same,glycan array binding signal (z-score),[19],0.387
same,glycan array binding signal (z-score),[20],2.67
same,glycan array binding signal (z-score),[21],-0.461
same,glycan array binding signal (z-score),[22],0.802
same,glycan array binding signal (z-score),[23],-0.766
same,glycan array binding signal (z-score),[24],3.72
same,glycan array binding signal (z-score),[25],9.33
same,glycan array binding signal (z-score),[26],4.31
same,glycan array binding signal (z-score),[27],3.93
same,glycan array binding signal (z-score),[28],-0.618
same,glycan array binding signal (z-score),[29],-0.066
same,glycan array binding signal (z-score),[30],-0.181
same,glycan array binding signal (z-score),[31],-0.233
same,glycan array binding signal (z-score),[32],-0.39
same,glycan array binding signal (z-score),[33],-0.105
same,glycan array binding signal (z-score),[34],7.53
same,glycan array binding signal (z-score),[35],0.255
same,glycan array binding signal (z-score),[36],-0.9
same,glycan array binding signal (z-score),[37],-0.148
same,glycan array binding signal (z-score),[38],-0.45
same,glycan array binding signal (z-score),[39],-0.397
same,glycan array binding signal (z-score),[40],0.215
same,glycan array binding signal (z-score),[41],0.207
same,glycan array binding signal (z-score),[42],-1.06
same,glycan array binding signal (z-score),[43],-0.055
same,glycan array binding signal (z-score),[44],0.287
same,glycan array binding signal (z-score),[45],-0.336
same,glycan array binding signal (z-score),[46],0.036
same,glycan array binding signal (z-score),[47],-0.129
same,glycan array binding signal (z-score),[48],-0.738
same,glycan array binding signal (z-score),[49],-0.358
same,glycan array binding signal (z-score),[50],3.19
same,glycan array binding signal (z-score),[51],-0.646
same,glycan array binding signal (z-score),[52],3.06
same,glycan array binding signal (z-score),[53],0.691
